# Several values for one entry are separate records, joined by “and”; a condition that tells them apart may be missing. Equal entries are not always repeated. Inconclusive results are not listed. Entries that show only a call come without a potency. Unmarked numbers belong to inactive results. Activity calls are given as the source filed them. The call rests on the fitted dose curve.
# Assay: qHTS assay to identify small molecule agonists of H2AX - cell viability counter screen (AID 1224847); further: nearly all actives have a fitted effect of over 30% in size; on activity change, negative = cytotoxicity: top concentration of the series differs between compounds
# Settings: CHO-K1 viability, CellTiter-Glo luminescence, 3 h; series mostly up to 154 µM
# Outline: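 Compounds tested at 15 concentrations were incubated 3 hr at 37C with wild-type CHO-K1 cells; cellular ATP-based luminescence (CellTiter-Glo) indicated viability.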
# Potency means the concentration at half of the fitted maximal effect.
SMILES,Potency,"activity change, negative = cytotoxicity"
CCCCCl,inactive,
CC(C)(C)NCC(O)c1cc(Cl)c(N)c(C(F)(F)F)c1 (centres undefined),inactive,
O=C(Cc1ccccc1)OCCc1ccccc1,inactive,
N#CC(C#N)=C(C#N)C#N,inactive,
O=C(O)COc1cc(Cl)c(Cl)cc1Cl,inactive,
CCCC(C)(COC(N)=O)COC(=O)NC(C)C (centres undefined),inactive,
CN1CC[C@]23c4c5ccc(O)c4O[C@H]2[C@@H](O)C=C[C@H]3[C@H]1C5,inactive,
CCOP(=S)(S)OCC,inactive,
C=CCc1ccccc1O,inactive,
CC(C)(C)OOC(C)(C)CCC(C)(C)OOC(C)(C)C,inactive,
O=S(=O)(c1ccccc1)c1ccccc1,inactive,
Nc1c(Br)cc(Br)c2c1C(=O)c1ccccc1C2=O,,-4.33% [at 31.6 µM]
COc1cc(CC(C)N)c(OC)cc1Br (centres undefined),inactive,
O=C(O)c1ccc(=O)[nH]c1,inactive,
CCNC(=O)NC(=O)/C(C#N)=N/OC,inactive,
C=CCOCC1CO1 (centres undefined),inactive,
CCCSP(=S)(OCC)Oc1ccc(SC)cc1 (centres undefined),inactive,
CCOP(=S)(OCC)Oc1ccc(S(C)=O)cc1 (centres undefined),inactive,
C=C(C)C(=O)OCCCCOC(=O)C(=C)C,inactive,
C=C(Cl)Cl,inactive,

SMILES,Potency,"activity change, negative = cytotoxicity"
Clc1ccc(Cl)c(Cl)c1,inactive,
NNCCO,inactive,
O=C(N[C@H]1CN2CCC1CC2)c1ccc2c(c1)OCCO2,inactive,
ClCc1ccccc1Cl,inactive,
Nc1ccccc1C(=O)OCCc1ccccc1,101 µM (active) and 89.8 µM (active),
O=C=NC1CCCCC1,inactive,
c1ccc2c(c1)sc1ccccc12,inactive,
N#CC1(N=NC2(C#N)CCCCC2)CCCCC1,inactive,
CCOC(C(=O)OCCN(C)C)(c1ccccc1)c1ccccc1,inactive,
CC1(C)CC(=O)CC(C)(C)N1[O],inactive,
CCC[N+](CCC)(CCC)CCC,inactive,
Nc1cc(Cl)cc(C(=O)O)c1Cl,inactive,
C[C@H]1[C@@H]2Cc3ccc(O)cc3[C@@]1(C)CCN2C,inactive,
CCCCCCCCCCCCN(C)C,inactive,
CC(C)(C)NCC(O)c1ccccc1Cl (centres undefined),inactive,
COc1cc(C[C@@H](C)N)c(OC)cc1Br,inactive,
CCCCNC(=O)OCC#CI,50.2 µM (active) and 101 µM (active),
CC(C)CCCCCCCOC(=O)c1ccccc1C(=O)OCCCCCCCC(C)C,inactive,
C1CS1,inactive,
